# Assay outcomes from PubChem BioAssay.
# KCNQ2 block = KCNQ2 (rat) channel inhibition | hit rate 1.1% among 310,000 | CHO-K1 KCNQ2, FluxOR thallium flux, 20 min; hits give low values | O88943 | B-score at 10 µM;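 active means fluorescence ratio B-score at most minus 3 library SDs, with starting brightness B-score within 2 library SDs, cut at about -5.5 in these data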
# Target sequence (O88943 whole entry, looked up): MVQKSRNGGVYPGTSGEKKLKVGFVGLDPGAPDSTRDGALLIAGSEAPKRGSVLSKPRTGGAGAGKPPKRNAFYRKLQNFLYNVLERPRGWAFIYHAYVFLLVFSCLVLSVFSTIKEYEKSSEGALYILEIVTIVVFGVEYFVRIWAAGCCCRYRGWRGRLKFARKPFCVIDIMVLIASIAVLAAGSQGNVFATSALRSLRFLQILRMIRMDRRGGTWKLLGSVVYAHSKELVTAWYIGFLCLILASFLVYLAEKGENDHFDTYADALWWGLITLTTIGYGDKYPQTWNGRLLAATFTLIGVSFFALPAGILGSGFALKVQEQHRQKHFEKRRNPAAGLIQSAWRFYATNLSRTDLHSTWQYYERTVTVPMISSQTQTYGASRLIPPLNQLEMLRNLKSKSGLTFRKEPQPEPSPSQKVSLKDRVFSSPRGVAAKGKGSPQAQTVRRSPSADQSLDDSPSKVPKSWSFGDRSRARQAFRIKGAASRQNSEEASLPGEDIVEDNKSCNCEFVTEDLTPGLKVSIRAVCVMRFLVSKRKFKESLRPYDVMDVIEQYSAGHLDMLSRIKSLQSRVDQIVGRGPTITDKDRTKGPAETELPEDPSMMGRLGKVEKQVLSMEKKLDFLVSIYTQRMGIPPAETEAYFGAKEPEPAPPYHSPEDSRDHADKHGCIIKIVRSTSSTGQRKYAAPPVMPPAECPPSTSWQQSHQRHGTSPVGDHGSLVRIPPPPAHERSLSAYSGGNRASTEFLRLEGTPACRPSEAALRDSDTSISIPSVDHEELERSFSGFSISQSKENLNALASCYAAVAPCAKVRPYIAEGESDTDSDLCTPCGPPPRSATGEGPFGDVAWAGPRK
# KCNQ2 enhance = KCNQ2 (rat) channel potentiation; O88943; CHO-K1 KCNQ2, FluxOR thallium flux fluorescence; hits give high values; B-score at 10 µM; hit rate 0.54% among 310,000; AID 2239;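 active means fluorescence ratio B-score at least 3 SD of library B-scores, with initial fluorescence B-score within 3 of them, cut at about 5.3 in these data; same plate scores as AID 2156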;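 further: B-score of peak minus minimum over baseline fluorescence ratio after K+ and Tl+ stimulus; positive B-score means potentiation of KCNQ2 with more thallium influx and brighter signal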
# Active calls of the source: *; i = inactive; nt = not tested or not shown. An excerpt weighted towards active compounds, which were near 1.6% of everything screened.
SMILES,KCNQ2 block,KCNQ2 enhance
CCn1c(COc2cccc(OC)c2)nnc1SCC(=O)Nc1ccccc1C(=O)OC,-5.7*,-5.7
CN1CCN(S(=O)(=O)c2cccc(C(=O)Nc3cc(C(F)(F)F)ccc3N3CCCCC3)c2)CC1,-7.3*,-7.3
O=C(NCC(c1ccco1)N1CCc2ccccc2C1)c1ccc(Cl)c([N+](=O)[O-])c1 (stereo not drawn),-5.8*,-5.8
COc1cccc(C2C=C(c3ccc(Br)s3)Nc3ncnn32)c1OC (stereo not drawn),-6.6*,-6.6
CC(=O)c1cccc(NC(=O)C(OC(=O)c2cccc(S(=O)(=O)N(C)c3ccccc3)c2)c2ccccc2)c1 (stereo not drawn),-5.5*,-5.5
COc1ccc(C(=O)Nc2ccccc2C(=O)N2CCCCC2C)cc1 (stereo not drawn),i,nt
Cc1cc2cc(C(c3nnnn3C(C)(C)C)N(Cc3ccco3)CC3CCCO3)c(=O)[nH]c2cc1C (stereo not drawn),i,0.49
CCN1CCN(C(=O)c2cc(=O)c3cc(C)ccc3o2)CC1,i,0.24
CCOC(=O)C1CCCN(C2=C(NS(=O)(=O)c3ccc(Br)cc3)C(=O)c3ccccc3C2=O)C1 (stereo not drawn),-6.7*,-6.7
COc1c(Cl)cc(-c2noc(C)c2C(=O)NCc2ccc3c(c2)OCO3)cc1Cl,i,14*
COCCn1c(SCc2cccc([N+](=O)[O-])c2)nc2ccccc2c1=O,i,nt
O=C(CC(C(=O)O)c1ccc(Cl)cc1)c1ccccc1 (stereo not drawn),i,nt
COC(=O)c1ccc(COn2nnc3ccccc32)cc1,i,nt
Cc1cc(C(=O)Nc2ccc3ccccc3c2)oc1C,i,nt
COc1cccc(N2CCN(c3ccc4nnc(CCC(=O)Nc5cccc(C(C)=O)c5)n4n3)CC2)c1,i,nt
O=C(C1COc2ccccc2O1)N1CCN(c2ccccc2Cl)CC1 (stereo not drawn),-7.4*,-7.4
CC(=O)N1CCc2cc(Br)cc(S(=O)(=O)CCC(=O)N3CCN(c4ccccn4)CC3)c21,i,nt
O=C(O)c1ccccc1-n1c2ccccc2c2ccccc21,i,nt
COc1cc(C2=NOC(C(=O)N3CCN(c4ccc(F)cc4)CC3)C2)cc(OC)c1OC (stereo not drawn),i,nt
Cc1ccc(N=C2CCCCCN2C)c(C#N)c1,i,nt
O=C(CSc1nnc(-c2cccs2)n1Cc1ccccc1)NCc1ccc2c(c1)OCO2,i,nt
CC(CNC(=O)CN1C(=O)COc2ccc(S(=O)(=O)N3CCCCC3)cc21)c1ccccc1 (stereo not drawn),i,4.7
Cc1cc(N2CCCCC2)n2ncc(-c3ccccc3)c2n1,i,nt
CN(C)c1cccc(C(=O)OC(C(=O)Nc2ccc(Cl)cc2C(F)(F)F)c2ccccc2)c1 (stereo not drawn),-8*,-8
COc1ccc(N2CCN(C(=O)CNC(=O)Cn3c(C)cc4ccccc4c3=O)CC2)cc1,i,1.6
SMILES,KCNQ2 block,KCNQ2 enhance
O=C1CC(N2CCN(C3CC(=O)N(CCc4ccccc4)C3=O)CC2)C(=O)N1CCc1ccccc1 (stereo not drawn),i,0.42
CCCS(=O)(=O)N1CCCC(c2nc(-c3cccc(OC)c3)no2)C1 (stereo not drawn),i,nt
Clc1ccc(-c2csc(N3CCC(c4ccccc4)C3)n2)cc1 (stereo not drawn),i,nt
Cn1c(C(=O)NN)cc2cc(OCc3ccccc3)ccc21,i,nt
N#CC(c1ccc(F)cc1)c1ccc(C(=O)c2ccc(F)cc2)cc1 (stereo not drawn),i,nt
S=C(NCc1ccco1)NC1CCCc2ccccc21 (stereo not drawn),i,nt
O=C(CC1SC(=Nc2ccccc2)N(CCc2c[nH]c3ccccc23)C1=O)Nc1ccccc1F (stereo not drawn),-6.7*,-6.7
COc1ccc(CCNC(C(=O)Nc2cc(C)cc(C)c2)c2ccccc2)cc1 (stereo not drawn),-8.1*,-8.1
Cn1c(SCC(=O)c2ccccc2)nnc1-c1ccc(O)cc1,i,0.82
O=C(c1ccco1)N1CCN(Cc2cc(=O)c(OCc3c(F)cccc3Cl)co2)CC1,i,1.5
O=C(CSCc1ccc(Cl)cc1)NN=C1CCCC1,i,6.8*
Cc1sc2nc3c(C(=O)N4CCCC4)cc(C(=O)c4ccccc4O)cn3c(=O)c2c1C,-7.1*,-7.1
Cc1ccc(C(=O)c2ccc([N+](=O)[O-])cc2)cc1C,i,5.6*
O=C(NCc1ccccc1F)c1ccc2c(c1)OCCO2,i,0.36
CCCc1cc(-c2n[nH]c(=S)n2CC(C)C)cs1,i,6.4*
CCCCOc1ccc(Cc2c(Cl)nc(SC)nc2N2CCOCC2)cc1,i,nt
CC1=C(C(=O)OCC2CCCCC2)C(c2ccc(O)cc2)NC(=O)N1 (stereo not drawn),i,1.7
O=C(NCCCOc1cccc(CN2CCCCC2)c1)c1ccc(Cl)c(Cl)c1,i,nt
CN(CC(=O)NCCCc1ccccc1)Cc1ccc(Br)cc1,i,nt
Cc1ccc(N2CC(C(=O)Nc3ccc(S(=O)(=O)N4CCOCC4)cc3)CC2=O)cc1Cl (stereo not drawn),i,2
C(=N\Nc1nc(N2CCCCCC2)nc(N2CCCCCC2)n1)/c1ccccc1,-5.8*,-5.8
COc1ccccc1CCNS(=O)(=O)CCNC(=O)c1ccccc1,i,0.17
NC(=O)C1=C[C@@H](c2csc3ccccc23)C[C@@H](OCCCCO)O1,i,0.49
Cc1cc(C)nc(SCC(=O)Nc2nc(-c3ccccc3)c(-c3ccccc3)o2)n1,i,0.07
COc1cc(/C=C/c2ccc3cccc(OC)c3n2)c(O)c([N+](=O)[O-])c1,i,0.63
O=S(=O)(N/N=C/c1ccc(Cl)cc1)c1ccc(Cc2ncc(C(F)(F)F)cc2Cl)s1,-6.2*,-6.2
CCN1CCN(c2ccc(S(=O)(=O)N3CCOCC3)cc2NC(=O)CCC(C)C)CC1,i,1.2
CCC1CCCCN1S(=O)(=O)c1ccc(-n2cnnn2)c(C)c1 (stereo not drawn),i,nt
CC(C)Cn1c(=O)c(C(=O)Nc2ccccc2S(N)(=O)=O)c(O)c2ccccc21,i,nt
